Results published in PubChem BioAssay AID1159580 (chemical genetic matrix, 2015).
In all, about 5,500 compounds went through this assay and about 2,000 (36%) were called active. Another 18% or so got no clear call; they are omitted. Rule as the data show it: active = normalized growth mostly below about 0.91 (no sharp cut-off); inconclusive = no clear call, values can overlap the other calls; inactive = mostly above about 0.92. Some of the results follow.

Experiment: chemical genetic growth profiling, strain panel (AID 1159580);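 also: tested at 20 µM; growth read once vehicle control cultures reached saturation at 30 °C; 1 = growth at the plate median or of vehicle wells; lower values mean less growth of the strain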
Settings: S. cerevisiae deletion strains, growth OD

Measured: normalized growth

CS/C(N)=N\N=C/c1c(F)cccc1Cl
inactive: locus YAL013W, strain DEP1, hits give low values 0.998 | locus YBR229C, strain ROT2, hits give low values 0.992 | locus YCL061C, strain MRC1, hits give low values 0.996 | locus YDL101C, strain DUN1, hits give low values 1 | locus YDR150W, strain NUM1, hits give low values 0.995 | locus YEL061C, strain CIN8, hits give low values 1 | locus YGR078C, strain PAC10, hits give low values 1.01 | locus YHR030C, strain SLT2, hits give low values 0.988 | locus YHR087W, strain rtc3, hits give low values 0.979 | locus YJL187C, strain SWE1, hits give low values 0.986 | locus YJR043C, strain POL32, hits give low values 0.992 | locus YJR075W, strain HOC1, hits give low values 0.991 | locus YLR039C, strain RIC1, hits give low values 1.1 | locus YLR058C, strain SHM2 (second series), hits give low values 0.998 | locus YLR085C, strain ARP6, hits give low values 1.08 | locus YLR262C, strain YPT6, hits give low values 1.03 | locus YML094W, strain GIM5, hits give low values 0.993 | locus YMR219W, strain ESC1, hits give low values 0.995 | locus YMR263W, strain SAP30, hits give low values 1.02 | locus YNL153C, strain GIM3, hits give low values 0.998 | locus YNL298W, strain CLA4 (second series), hits give low values 1.05 | locus YNL322C, strain KRE1, hits give low values 1 | locus YNR030W, strain Alg12, hits give low values 1.05 | locus YPL055C, strain LGE1, hits give low values 1 | locus YPL241C, strain CIN2, hits give low values 0.988 | locus YPR135W, strain CTF4, hits give low values 1.03
